Among the data in PubChem BioAssay (NCI) are growth values, retold here.

Values joined by “and” are separate entries in the source; they are usually repeats but may differ in a detail not shown here. Identical values can stand only once. The panel holds about 83,000 compounds, 20% with a hit somewhere; the sample as a whole holds those more often.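 Activity criterion: percent growth below 10, measured after cells in 96-well plates were exposed to a single compound concentration for 48 hours.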 Active and inactive are the calls of the source.

The test concerns NCI-H460 lung. In words: NCI-60 one-dose screen, 48 h (100 = growth as untreated, 0 = no growth, -100 = all killed). The following applies: 10 µM unless noted.
In the case of `NS(=O)(=O)c1cc2c(cc1Cl)NC(C(Cl)Cl)NS2(=O)=O` (stereo unspecified), the growth is 110% (inactive) and 114% (inactive).
Then `O=Nc1ccc(O)cc1`, with 109% (inactive) and 96.9% (inactive); and `COc1ccc2c(=O)cc(-c3ccccc3)[nH]c2c1`, with 6.58% (active) and 4.24% (active).
Under `O=CC(O)C(O)C(O)CO` (stereo unspecified) stands 98.7% (inactive) and 111% (inactive).
Under `CN(C)c1ccc(/C=C(\C#N)c2ccccc2)cc1` stands 11.2% (inactive) and 20.8% (inactive) and 12.2% (inactive).
As for `OCCN1CCN(CCO)CC1`, the growth was 111% (inactive) and 98.6% (inactive) and 108% (inactive).
On to `CC1=C[C@H]2c3c(c(O)c(O)c4oc5cc(O)cc(O)c5c(=O)c34)[C@H](c3cc(O)c(O)c4oc5cc(O)cc(O)c5c(=O)c34)[C@H]2C(C)(C)C1`, for which the growth was -41.5% (active) and -57.7% (active).
Under `CCOc1ccc2c(S(=O)(=O)O)cccc2c1[N+](=O)[O-]` stands 99.1% (inactive) and 105% (inactive); under `Nc1ccccc1Nc1ccccc1`, 94.5% (inactive) and 104% (inactive); under `Oc1ccccc1C=NCC1CCC(CN=Cc2ccccc2O)CC1` (stereo unspecified), 41.7% (inactive).
`Clc1ccc(NC(Nc2ccc(Cl)cc2)C(Cl)(Cl)Cl)cc1`: the growth was 93.9% (inactive) and 105% (inactive).
